Results reported in PubChem BioAssay (NCI).
This is part of a sample that, as a whole, favours compounds with a hit. Of some 83,000 tested, about 20% had one in any assay.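 Treatment: one concentration, 48 hours, 96-well format. Scoring: percent growth, with anything below 10 considered active.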 Values without a mark were called inactive. Activity calls are given as the source filed them.

How the values were obtained:
Experiment in all cases: NCI-60 one-dose screen, 48 h (100 = growth as untreated, 0 = no growth, -100 = all killed)
Settings in all cases: 10 µM unless noted
[1] = tested on: SR leukemia
[2] = tested on: RPMI-8226 leukemia
[3] = tested on: OVCAR-8 ovarian
[4] = tested on: OVCAR-5 ovarian
[5] = tested on: OVCAR-4 ovarian
[6] = tested on: SK-OV-3 ovarian
[7] = tested on: IGROV1 ovarian
[8] = tested on: OVCAR-3 ovarian
[9] = tested on: HS 578T breast
[10] = tested on: NCI/ADR-RES ovarian
[11] = tested on: T-47D breast
[12] = tested on: BT-549 breast
[13] = tested on: MDA-MB-435 melanoma
[14] = tested on: SW-620 colon
[15] = tested on: MCF7 breast
[16] = tested on: HCT-116 colon
[17] = tested on: HCC-2998 colon
[18] = tested on: KM12 colon

Structure (SMILES)	growth [1]	growth [2]	growth [3]	growth [4]	growth [5]	growth [6] [%]	growth [7]	growth [8]	growth [9]	growth [10]	growth [11] [%]	growth [12] [%]	growth [13]	growth [14]	growth [15]	growth [16]	growth [17]	growth [18]
CC1(C)C2CC=C(/C=N/NC(=O)C3CCC(=O)N3)C1C2 (centres undefined)	116%	103%	105%	107%	101%	106	109%	112%	104%	105%	107	105	106%	104%	99.1%	108%	119%	106%
O=C(CSc1nc2ccc([N+](=O)[O-])cc2[nH]1)Nc1cccc([N+](=O)[O-])c1	41.1%	11.9%	60%	82.6%	28.7%	55.8	59.1%	38.9%	66.9%	66.9%	16.2	59	43.8%	73.8%	52.8%	33.6%	62.9%	57.4%
COc1cc(-c2cc(-c3ccc(Nc4ncnc5cc(Cl)ccc45)cc3)nc(N3CCN(C)CC3)n2)cc(OC)c1OC	42.7%	76.2%	35.1%	103%	58.9%	114	81.3%	105%	73.2%	85.3%	99.3	94.5	102%	72.4%	53.8%	64%	110%	86.1%
COc1ccc(C(c2cc(OC)c(OC)c(OC)c2)N2CCN(Cc3ccccc3)CC2)cc1 (centres undefined)	16.1%	84.1%	92.6%	84.7%	97%	66.2	63%	69%	59.1%	61.6%	75.1	92.4	-32.2% (active)	43.6%	47.7%	56.7%	91.9%	40.6%
COc1cc(OC)cc(C2C(C#N)=C(N)Oc3c2ccc2ccc(O)cc32)c1 (centres undefined)	12.6%	8.83% (active)	18.1%	33.1%	55.6%	42.3	14.3%	-16% (active)	53.2%	-8.97% (active)	58.4	26.2	4.98% (active)	26.1%	7.95% (active)	4.25% (active)	7.75% (active)	5.84% (active)
O=C(O)CCCn1c(SCc2c(Cl)cccc2Cl)nc2ccsc2c1=O	9.9% (active)	19.2%	28.8%	50.7%	70.7%	34.3	44.9%	-20.4% (active)	11.9%	4.6% (active)	35.5	34.2	-58.4% (active)	15.1%	20.6%	18.8%	29.6%	18.3%
COc1cc2c3c(c1O)-c1ccccc1[C@@H]1OC(=O)N(CC2)[C@H]31	98.2%	99.2%	97.8%	116%	105%	106	114%	115%	102%	104%	89.6	111	107%	105%	90%	99.3%	96.8%	108%
N=C(N)c1ccc(-c2ccc(-c3ccc(Cl)cc3Cl)s2)cc1F	-6.47% (active)	-36.4% (active)	-35.3% (active)	-7.4% (active)	-24.9% (active)	74.9	-88.4% (active)	-79.3% (active)	9.71% (active)	10.1%	14.8	84.8	-79.9% (active)	-64% (active)	-65.8% (active)	-36.6% (active)	-81.7% (active)	-86.3% (active)
